Assay outcomes: PubChem, National Center for Advancing Translational Sciences (NCATS)
Rows were chosen to be rich in hits. Some 19% of all compounds tested hit in one or more screens of this group.
HT1080-NT tox: kills 2HG-producing HT-1080-NT fibrosarcoma cells; 360,000 compounds, 1.6% hits; HT-1080-NT fibrosarcoma viability, CellTiter-Glo ATP luminescence, 48 h; Potency, µM (top dose mostly 46.1 µM), most hits filed as cytotoxic;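 further: NT is the 2HG producing partner of a matched IDH1 knockdown line; nearly all actives have a fitted effect of over 55% in size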
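Viability of the 2HG-overproducing fibrosarcoma line after 48 hours of compound exposure at 37 degrees C was determined by luminescence with CellTiter-Glo, and concentration-effect curves were then fitted and categorized.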
DT40 TDP1 CPT: DT40-hTDP1 cell growth loss with CPT; chicken DT40 Tdp1-/-;hTDP1 cells + 20 nM CPT, ATP luminescence, 48 h; 420,000 compounds, 12% hits; AID 686979; Potency, µM (doses to about 46.2 µM), usual class: inhibitors; further: nearly all actives have a fitted effect of over 55% in size
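Chicken DT40 Tdp1-/- cells stably complemented with human TDP1 were seeded at 400 cells/well in medium containing 20 nM camptothecin, exposed to pin-transferred compounds, and grown at 37 °C for at least 48 hr. Viability was read as ATP luminescence.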
DT40 TDP1 no CPT: qHTS for Inhibitors of human tyrosyl-DNA phosphodiesterase 1 (TDP1): qHTS in cells in absence of CPT; DT40 Tdp1-/- hTDP1 cells, no CPT, ATP luminescence, 48 h; Potency, µM (top dose mostly 46.2 µM), actives largely listed as inhibitors; 420,000 compounds, 15% hits; AID 686978, 2013; further: nearly all actives have a fitted effect of over 55% in size
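No-CPT arm: Tdp1-/-;hTDP1 DT40 cells (400/well) plus compounds, incubated ≥48 hr at 37 °C. Readout CellTiter-Glo luminescence.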
HT1080 IDH1KD tx: HT-1080 IDH1 knockdown cell toxicity (counter line); AID 686971; HT-1080 IDH1 knockdown viability, ATP luminescence, 48 h; Potency, µM (top dose mostly 46.1 µM), usual class: cytotoxic; 360,000 compounds, 2% hits
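IDH1KD HT-1080 cells, 750/well, RPMI + 5% FBS; compound pinned after 2 h settling; 48 h, 37 °C; CellTiter-Glo luminescence; % activity normalised to DMSO and no-cell wells; curves fitted, classed by r2 and efficacy.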
IL-1B inflam inh: inflammasome signaling inhibition, IL-1 beta readout; THP-1 LPS/ATP IL-1B secretion, AlphaLISA, 16 h; hits give low values; activity change, % at 57.5 µM; 360,000 compounds, 4.7% hits; AID 743279; in the data active means activity change below about -50%; inconclusive means mostly about -30% to -49%
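Secreted IL-1B measured by AlphaLISA bead assay after 16 h compound exposure of THP-1 cells; compounds (final up to 57.5 uM) added 1 h before LPS (250 ng/mL) and ATP (1.25 mM) stimulation; lower signal means less secretion.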
A number is an active result; - = inactive; ? = inconclusive; . = not tested or not shown; ! = a repeat was not active; [ ] = dose if it differs, or a comment. Unless noted, the call rests on the fitted dose curve; in most records, active means well fitted curve in the direction sought with a large enough effect; inconclusive means small, poorly fitted or top-dose-only effect, or another doubt; inactive means no such curve, though single readings can be large; an effect the other way counts as inactive or inconclusive.

SMILES | HT1080-NT tox | DT40 TDP1 CPT | DT40 TDP1 no CPT | HT1080 IDH1KD tx | IL-1B inflam inh
CC(=NCCc1c(C)[nH]c2ccc(OC(F)(F)F)cc12)C1=C(O)CC(c2ccccc2)CC1=O (configuration not stated) | ? | 4.61µM | 3.26µM | ? | -
O=C(Nc1cccc(S(=O)(=O)N2CCCCC2)c1)[C@@H]1CCCN1S(=O)(=O)c1ccccc1C(F)(F)F | - | ? | 23µM | - | ?
CCOc1ccc(CCN2C(=O)C(=O)N([C@@H](Cc3ccccc3)CN3CCC[C@H]3CN3C(=O)C(=O)NC[C@@H]3Cc3ccc(O)cc3)C[C@@H]2Cc2ccc(O)cc2)cc1 | - | ? | ? | - | -60
CC(C)(C)/C(COc1ccccc1[N+](=O)[O-])=N/O | - | ? | - | - | -
Cc1ccc(C(C)(C)C)cc1S(=O)(=O)Nc1cccc(C(=O)N2CCN(c3ccccn3)CC2)c1 | - | 29µM | 16µM | - | -
Nc1ccn([C@@H]2O[C@H](C(=O)NCC(F)(F)F)[C@@H](O)[C@H]2O)c(=O)n1 | - | - | - | - | -
COC(=O)c1ccc(OS(=O)(=O)c2ccc(NC(C)=O)cc2)cc1 | - | 11.6µM | ? | - | -
O=C(CN1CCC(C(=O)c2ccc3c(c2)OCCO3)CC1)NCc1ccccc1 | - | ? | ? | ? | -
CC[C@@]1(c2cccc(C)c2)C(=O)N(C(=O)OC)N1C(=O)OC | - | 18µM | 18µM | - | -88
CN(Cc1cccs1)C(=O)COc1ccc(-c2nnco2)cc1 | - | - | - | - | -
CN(Cc1ccccc1)C(=O)COc1ccc(N(C)S(=O)(=O)c2ccc(F)cc2)cc1 | - | 16µM | 15µM | - | -
COc1ccc(C(=O)c2[nH]c(N)c(C(=O)NCCc3c[nH]c4ccccc34)c2-c2ccc(Cl)c(F)c2)cc1 | ? | ? | 18.4µM | 20.6µM | -
CCOC(=O)/C(C#N)=C/c1cc2ccccc2nc1N1CCOCC1 | - | - | - | - | -
COc1ccc(Cc2nnc(SCC(=O)Nc3c(C)cccc3C)[nH]c2=O)cc1 | - | ? | 9.2µM | - | -
O=C(C1CCN(Cc2ccc(F)cc2)CC1)N(CCO)Cc1ccccc1 | - | - | - | - | -
C/C(=N\Nc1cc(N2CCOCC2)ncn1)c1cccc([N+](=O)[O-])c1 | - | ? | 16µM | - | -
Cc1occc(=O)c1OCc1ccc(Cl)cc1Cl | - | - | - | - | -
COc1cccc(Cn2c(=O)c(-c3ccc(F)cc3)nc3cnc(N4CCNCC4)nc32)c1 | . | 13µM | 23µM | . | .
Cc1ccsc1/C=N/NC(=O)c1ccc2ccccc2c1 | ? | 15µM | 18µM | ? | -
Cc1ccc(CN2CCc3nc(SCC(=O)Nc4cccc(C)c4C)[nH]c(=O)c3C2)cc1 | . | - | - | . | .
CN1CCc2nc3sc(C(=O)NCc4ccccc4)c(N)c3cc2C1 | - | ? | - | ? | -
COc1ccccc1-c1noc(CCC(=O)NC2CCCCC2)n1 | - | - | - | - | -
O=C(/C=C/NNC(=O)c1cccc(Br)c1)c1cccc(Br)c1 | ? | ? | ? | ? | -
CN(C)S(=O)(=O)c1cccc(NC(=S)Nc2cc(Cl)cc(Cl)c2)c1 | - | 26µM | 23µM | - | -70
COc1ccc(C2C(C(=O)N3CCN(C)CC3)c3ccccc3C(=O)N2C2CCCCC2)cc1 (configuration not stated) | - | - | - | - | -
SMILES | HT1080-NT tox | DT40 TDP1 CPT | DT40 TDP1 no CPT | HT1080 IDH1KD tx | IL-1B inflam inh
CCOC(=O)CC(NS(=O)(=O)c1cc(-c2cc(C)no2)ccc1C)c1ccc(C)cc1 (configuration not stated) | . | 20.6µM | 8.2µM | . | .
CCCS(=O)(=O)N1CCC(C(=O)NCCCN2CCC(Cc3ccccc3)CC2)CC1 | - | - | - | - | -
Cc1cc(C)nc(-n2nc(C)cc2Nc2ccccc2)n1 | - | 2.59µM | 5.17µM | - | -
Cc1cc(F)ccc1S(=O)(=O)N1CCCCC1CCNC(=O)C(=O)NCc1ccccn1 (configuration not stated) | - | ? | 16µM | - | -
O=C1N/C(=N/O)S/C1=C\c1ccccc1-n1cccn1 | - | - | ? | - | -
NC(=O)c1ccc(-n2nnnc2SCC(=O)Nc2ccc(F)cc2)cc1 | - | - | - | - | -
O=C(NC1CCC(=O)N(CCOc2ccccc2)CC1)OCc1ccccc1 (configuration not stated) | - | ? | 11µM! | - | -
COc1ccc(C(=O)Nc2cc(OC)c(Cl)cc2Cl)cc1 | - | - | 23.1µM | - | -
COc1ccccc1C(=O)Nc1ccccc1N1CCN(C(=O)c2ccc(Cl)cc2)CC1 | - | 14.6µM | 16.4µM | - | -
CC(C)NC(=S)N/N=C/c1cccs1 | - | 0.92µM | 0.82µM | - | -
O=c1c(N2CCN(c3ccc(F)cc3)CC2)csc2ccc(F)cc12 | . | 18µM | ? | . | .
Cc1ccc(S(=O)(=O)N2[C@@H](c3ccc(F)cc3)C(C(=O)O)=CC[C@H]2c2ccc3c(c2)OCO3)cc1 | - | - | - | - | -
Nn1c(SCC(=O)NCC2CCCO2)nnc1-c1cc(Cl)ccc1Cl (configuration not stated) | - | - | - | - | -
COc1ccc(N2CCN(C(=O)c3ccccc3F)CC2)c([N+](=O)[O-])c1 | - | ? | ? | - | ?
COc1ccc(C(O)c2nc(-c3ccc(F)cc3OC)cs2)cc1 (configuration not stated) | - | 26µM | ? | - | -
C=CCSc1nc2ccccc2n1C(=O)/C=C/c1ccc(OC)c(OC)c1 | ? | 5.01µM | 3.55µM | 2.51µM | -101.8
CN1OC[C@@H]2CN(S(=O)(=O)c3cccc4ccccc34)[C@H](c3ccc(-c4ccccc4)cc3)C[C@@H]21 | - | ? | 23µM | ? | -
CC(C)CCNC(=O)c1cnc2sc(N3CCCCCC3)nn2c1=O | . | 16.4µM | 20.6µM | . | .
CC1CC/C(=N/Nc2ccccc2)C(=O)N1 (configuration not stated) | - | - | - | - | -
Cc1ccc2nc(Nc3nc(C)cc(-c4ccccc4)n3)[nH]c(=O)c2c1 | - | 21µM | 15µM | - | -
COc1cc(NC(=O)c2cccs2)ccc1NC(=O)Cc1ccccc1 | - | - | - | - | -
COc1ccc(C(C)=O)cc1CSc1nnc(Nc2c(C)cccc2C)s1 | - | 20.6µM | ? | - | -
CCCc1ccc(C(=O)NNC(=O)c2ccc(Br)cc2)cc1 | - | - | - | - | -
Cc1cccc(NC(=O)CCNC(=O)c2ccc(Br)cc2)c1 | - | - | - | - | -
O=c1c2ccccc2cnn1Cc1ccc(Br)cc1F | - | - | ? | - | -
